40 compounds from PubChem BioAssay (NCI) can be followed below.

The panel holds about 79,000 compounds, 15% with a hit somewhere; the sample as a whole holds those more often. The source made the active and inactive calls. No stated cut-off is given here; in the data, active means growth inhibition above about 70%; inactive means the rest.

A short description of the first assay: NCI Yeast Anticancer Drug Screen. Data for the bub3 strain (AID 167). The settings on record: S. cerevisiae bub3 mutant strain, at 50.0 µM, stronger effect = higher value. In a few lines: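 Inhibition values come from growth of compound-treated mutant yeast normalised to vehicle-treated controls.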
`Nc1ccccc1C(F)(F)F`: the growth inhibition was 3.3% (inactive).

Take `O=C(O)CCC1CCCO1` (centres undefined): the growth inhibition was 15.3% (inactive).

As to `C=C1C(=O)O[C@H]2[C@H]1CC(=O)/C(C)=C/CC[C@@]1(C)O[C@@H]21`, the growth inhibition was 25.6% (inactive).

As to `CCOC(=O)c1c(C)[nH]c(=S)c(C#N)c1-c1cccc2ccccc12`, the growth inhibition was 17.8% (inactive).

For the compound `O=C1c2ccccc2C(=O)c2c1cc1c(c2O)OCO1`, the growth inhibition is -38% (inactive).

With `Cc1cc2c(C(C)C)c(O)c(O)c(C=Nc3cccc(O)c3)c2c(O)c1-c1c(C)cc2c(C(C)C)c(O)c(O)c(C=Nc3cccc(O)c3)c2c1O`, the growth inhibition was 50.8% (inactive).

Take `c1ccc2c[n+](CCCC[n+]3ccc4ccccc4c3)ccc2c1`: the growth inhibition is 41.8% (inactive).

Take `CC1CCC2C(C)C3C(CC4C5CC=C6CC(O)CCC6(C)C5CCC43COC(=O)c3ccccc3)N2C1` (centres undefined): the growth inhibition is 5.95% (inactive).

Take `CC1C(C)C1(c1ccccc1)C(C)(C)O` (centres undefined): the growth inhibition is -24.1% (inactive).

`CCOC(=O)C(CSC(=O)c1ccccc1)NC(=O)OCc1ccccc1` (centres undefined): the growth inhibition was 2.65% (inactive).

Take `CC1=CC(C)(C)NC(=S)N1c1cccc2c(S(=O)(=O)O)cccc12`: the growth inhibition was 4.55% (inactive).

In the case of `CCOc1ccccc1C=C1c2ccccc2C(=O)c2ccccc21`, the growth inhibition is 18.1% (inactive).

`CN(C)C=Nc1cc2c(cc1Br)-c1ccccc1C2=O`: the growth inhibition is 2% (inactive).

Regarding `CCOC(=S)SCCSC`, the growth inhibition was -3.6% (inactive).

As to `CC(=O)N(c1ccc(F)c(F)c1)c1ccc(F)c(F)c1`, the growth inhibition was 19.6% (inactive).

Consider `CSc1nc2c(c(=O)n1C)N=C(c1ccc(Cl)cc1)CC(c1ccccc1)N2` (centres undefined), for which the growth inhibition was -11.6% (inactive).

Take `CCC1=NO[C@@H](C(=O)OCc2ccccc2)[C@H]1C`: the growth inhibition is 9.15% (inactive).

In the case of `CC1CCC2(CC1)CC(=O)N(N1CCCCC1)C2=O` (centres undefined), the growth inhibition was 3.3% (inactive).

In the case of `OC1(c2ccccc2)CCN(C/C=C/c2ccccc2Cl)CC1`, the growth inhibition was 57.6% (inactive).

As for `Cn1c2ccccc2c(=O)c2cc(NC(=O)CCCCCCCC(=O)Nc3ccc4c(c3)c(=O)c3ccccc3n4C)ccc21`, the growth inhibition was -27.2% (inactive).

Take `CCCCNC(=O)c1cccc(OC)c1OC`: the growth inhibition is -5.65% (inactive).

For `O=C(O)CCS.[Cu+2]`, the growth inhibition is -29.9% (inactive).

Take `CCCCCCCCn1nnnc1N`: the growth inhibition was 20.7% (inactive).

Take `CCOC(=O)NC1CCc2ccccc2C1` (centres undefined): the growth inhibition is -3% (inactive).

The nature of a further assay: NCI Yeast Anticancer Drug Screen. Data for the mlh1 rad18 strain (AID 175). To be noted: S. cerevisiae mlh1 rad18 strain growth inhibition; at 50.0 µM; stronger effect = higher value. The procedure, abridged: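 Genetically defined yeast (DNA repair-deficient) exposed to compounds; growth inhibition determined relative to vehicle.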
`CN1C/C(=C/c2ccc(N(C)C)cc2)C(=O)/C(=C/c2ccc(N(C)C)cc2)C1`: the growth inhibition is -18.9% (inactive).

With `CCOC(=O)c1nc2ccccc2nc1NCc1ccc(Cl)cc1Cl`, the growth inhibition was -30.9% (inactive).

On to `N#CC(C#N)=Cn1c(=S)[nH]c2ccc([N+](=O)[O-])cc21`, for which the growth inhibition was -4.55% (inactive).

Regarding `Cn1c(=O)c2nc3c(=O)n(C)c(=O)n(CC(N)=O)c3nc2n(C)c1=O`, the growth inhibition was 21.4% (inactive).

Turning to `CCOC(=O)C(Cc1ccc(N=NN(C)C)cc1)NC(=O)CC1c2ccccc2-c2ccccc21` (centres undefined), the growth inhibition was 8.3% (inactive).

For `[Cu+2].[Cu+2].[O-]c1ccccc1C=Nc1ccccc1[O-].[O-]c1ccccc1C=Nc1ccccc1[O-]`, the growth inhibition was 1.55% (inactive).

Regarding `NC(C1SCCS1)C(O)C(O)C(O)CO` (centres undefined), the growth inhibition is -3.95% (inactive).

Take `NS(=O)(=O)c1nc(S(=O)(=O)O)c2[nH]cnc2n1`: the growth inhibition was 14.2% (inactive).

On to `COc1cc(C=O)c([N+](=O)[O-])cc1OC`, for which the growth inhibition was -8.85% (inactive).

Consider `CC(NC(=O)C(C)NC(=O)C(N)CCP(C)(=O)O)C(=O)O` (centres undefined), for which the growth inhibition was -9.2% (inactive).

With `Cc1c[n+]([O-])cc(C)c1N=Nc1ccc(N(C)C)cc1`, the growth inhibition is 18.2% (inactive).

For the compound `C[n+]1ccccc1C(=O)O`, the growth inhibition is 40.4% (inactive).

In the case of `CC(O)CNCc1ccc(N(C)C)cc1` (centres undefined), the growth inhibition was 13.7% (inactive).

With `CC(=O)Nc1cc2c(cc1C=O)OCO2`, the growth inhibition was 11.3% (inactive).

On to `COc1cccc(C2c3cc4c(cc3OC(N3CCCCC3)C2C)OCO4)c1OC` (centres undefined), for which the growth inhibition was 61.8% (inactive).

Consider `COC(=O)c1ccc(SCCC(=O)CNc2nc(N)nc(N)c2[N+](=O)[O-])cc1`, for which the growth inhibition was 3.15% (inactive).

Take `Nc1ccccc1C(F)(F)F`: the growth inhibition is 8.25% (inactive).

Take `O=C(O)CCC1CCCO1` (centres undefined): the growth inhibition is -0.6% (inactive).

Take `C=C1C(=O)O[C@H]2[C@H]1CC(=O)/C(C)=C/CC[C@@]1(C)O[C@@H]21`: the growth inhibition is 7% (inactive).

Take `CCOC(=O)c1c(C)[nH]c(=S)c(C#N)c1-c1cccc2ccccc12`: the growth inhibition was -31.3% (inactive).

Consider `O=C1c2ccccc2C(=O)c2c1cc1c(c2O)OCO1`, for which the growth inhibition is 46.9% (inactive).

Regarding `Cc1cc2c(C(C)C)c(O)c(O)c(C=Nc3cccc(O)c3)c2c(O)c1-c1c(C)cc2c(C(C)C)c(O)c(O)c(C=Nc3cccc(O)c3)c2c1O`, the growth inhibition was 58.3% (inactive).

For `c1ccc2c[n+](CCCC[n+]3ccc4ccccc4c3)ccc2c1`, the growth inhibition was 44.8% (inactive).

As to `CC1CCC2C(C)C3C(CC4C5CC=C6CC(O)CCC6(C)C5CCC43COC(=O)c3ccccc3)N2C1` (centres undefined), the growth inhibition was 42.6% (inactive).

For `CC1C(C)C1(c1ccccc1)C(C)(C)O` (centres undefined), the growth inhibition was -3.45% (inactive).

Consider `CCOC(=O)C(CSC(=O)c1ccccc1)NC(=O)OCc1ccccc1` (centres undefined), for which the growth inhibition is 20.1% (inactive).

As for `CC1=CC(C)(C)NC(=S)N1c1cccc2c(S(=O)(=O)O)cccc12`, the growth inhibition is 6.3% (inactive).

As to `CCOc1ccccc1C=C1c2ccccc2C(=O)c2ccccc21`, the growth inhibition is 6.25% (inactive).

For the compound `CN(C)C=Nc1cc2c(cc1Br)-c1ccccc1C2=O`, the growth inhibition is -15.7% (inactive).

Consider `CCOC(=S)SCCSC`, for which the growth inhibition is 11.6% (inactive).

Consider `CC(=O)N(c1ccc(F)c(F)c1)c1ccc(F)c(F)c1`, for which the growth inhibition is 14.2% (inactive).

For `CSc1nc2c(c(=O)n1C)N=C(c1ccc(Cl)cc1)CC(c1ccccc1)N2` (centres undefined), the growth inhibition is 15.8% (inactive).

Turning to `CCC1=NO[C@@H](C(=O)OCc2ccccc2)[C@H]1C`, the growth inhibition was -21.4% (inactive).

As for `CC1CCC2(CC1)CC(=O)N(N1CCCCC1)C2=O` (centres undefined), the growth inhibition was 23.9% (inactive).

Take `OC1(c2ccccc2)CCN(C/C=C/c2ccccc2Cl)CC1`: the growth inhibition is 85.8% (active).

`Cn1c2ccccc2c(=O)c2cc(NC(=O)CCCCCCCC(=O)Nc3ccc4c(c3)c(=O)c3ccccc3n4C)ccc21`: the growth inhibition was -1.45% (inactive).

Consider `CCCCNC(=O)c1cccc(OC)c1OC`, for which the growth inhibition is 3.45% (inactive).

Turning to `O=C(O)CCS.[Cu+2]`, the growth inhibition was -14.8% (inactive).

On to `CCCCCCCCn1nnnc1N`, for which the growth inhibition is 8.1% (inactive).

As for `CCOC(=O)NC1CCc2ccccc2C1` (centres undefined), the growth inhibition is 2.6% (inactive).
